Assay outcomes (PubChem)
In the library only some 0.32% were active in any assay of this set; here they are far more common.
Mtb BioA inh: M. tuberculosis BioA enzyme inhibitors, primary screen, biochemical, plate reader, single point, HTS; 7,8-diaminopelargonic acid synthase BioA (Mycobacterium tuberculosis); purified M. tuberculosis BioA enzyme; inhibition, % at 9.99 µM; actives 0.096% (n = 360,000); in the data active = inhibition above about 40%
TcdB GH inh: TcdB glycohydrolase inhibitors, primary screen, biochemical, single point, plate reader; AID 652162, 2013; inhibition, % at 9.99 µM; Toxin B (Clostridioides difficile), P18177; actives 0.24% (n = 350,000); TcdB glycohydrolase enzymatic assay; in the data active = inhibition above about 10%
Yp Topo-I inh: Yersinia pestis topoisomerase I inhibitors, primary screen, biochemical, cleavage product accumulation, plate reader, single point; Y. pestis Topo-I cleavage product accumulation; activity, % at 10 µM; actives 0.064% (n = 360,000); AID 504884, 2011; in the data active = activity above about 50%, passing the limit was not always enough
An asterisk follows results filed as active; . = no result shown; ! = repeats disagree.

SMILES | Mtb BioA inh | TcdB GH inh | Yp Topo-I inh
CCOc1cc(NC(=S)NCC2CCCO2)c(OCC)cc1NC(=O)c1ccc(C)cc1 (stereo not drawn) | . | . | 2
COC(=O)C[C@H]1C[C@@H]2c3cc(NC(=O)Nc4ccc(OC)cc4)ccc3O[C@@H]2[C@H](CO)O1 | 0 | . | .
CCCS(=O)(=O)NC(=O)C1(C)CCN(C(=O)c2ccco2)C1 (stereo not drawn) | -2 | 11* | -10
O=C(C[C@H]1C[C@@H]2c3cc(NC(=O)c4ccc5c(c4)OCO5)ccc3O[C@@H]2[C@@H](CO)O1)NCc1ccc(Oc2ccccc2)cc1 | -2 | 0 | .
COc1ccccc1-c1ccc([C@@H]2[C@H]3CN(C(=O)c4ccncc4)CCCCN3[C@H]2CO)cc1 | -3 | 0 | .
O=C(O)c1cn(-c2ccccc2)nc1-c1ccncc1 | 0 | . | -8
Cc1ccc(S(=O)(=O)N[C@@H]2CC[C@@H](CCn3cc(C4CCCC4)nn3)O[C@@H]2CO)cc1 | -4 | -3 | .
CC(C)OC(=O)C(C)(C)Oc1ccc(C(=O)c2ccc(Cl)cc2)cc1 | -1 | 3 | 53*
COc1ccc(CN(C)C[C@@H]2Oc3ccc(NC(=O)Nc4ccc(F)cc4)cc3CC(=O)N([C@@H](C)CO)C[C@@H]2C)cc1 | -1 | 1 | .
O=S(=O)(Nc1ccc(O)cc1)c1cccc2cccnc12 | -1 | 11* | 3
O=C(NCc1cccnc1)c1ccc(N2CCOCC2)c([N+](=O)[O-])c1 | . | -5 | -5
Cc1ccc(OCc2cc(C(=O)N3CCc4sccc4C3)no2)cc1C | -1 | 0 | 54*
Cc1ccc(N/N=C/c2c(O)n(-c3ccccc3)c(=O)[nH]c2=O)cc1 | 0 | 14* | 0
CC1(C)CC(=O)C=C(Nc2ccc(O)cc2)C1 | 1 | 25* | -1
O=C(C1CC1)N1CC[C@@H]2[C@@H](CO)Nc3ccc(Br)cc3[C@@H]21 | 11 | -1 | .
O=C(N[C@@H](Cc1c[nH]c2ccccc12)C(=O)O)C1CCN(S(=O)(=O)c2cccs2)CC1 | 1 | 11* | -5
C[C@@H]1CN([C@H](C)CO)C(=O)c2cccc(N(C)C)c2O[C@@H]1CN(C)C(=O)Nc1ccc(C(F)(F)F)cc1 | -2 | 13* | .
Nc1ccc2nc(-c3ccccc3)[nH]c2c1 | -1 | . | 6
CCOC(=O)Cc1cc(=O)n2[nH]c(-c3ccccc3)cc2n1 | 0 | 2 | -9
CCOc1ccc(Oc2ccc(S(=O)(=O)N3CCOCC3)cc2NC(=O)C2=COCCO2)cc1 | -2 | 3 | 62*
c1ccc(Cc2nnc3n2N=C(c2ccccc2)CS3)cc1 | . | 16* | 14
C/C=C/c1ccc([C@@H]2[C@@H](CO)N(C(=O)C3CC3)[C@H]2CN(C)C(=O)C2CC2)cc1 | 6 | . | .
COc1ccc(NC(=O)CSc2nncs2)cc1S(N)(=O)=O | . | 1 | -5
Nc1nc(Cl)cc(NCCc2ccccc2)n1 | . | 3 | .
C[C@H](CO)N1C[C@H](C)[C@@H](CN(C)CC2CCCCC2)Oc2ccc(NC(=O)CCN3CCOCC3)cc2C1=O | -2 | 10*! | 23
SMILES | Mtb BioA inh | TcdB GH inh | Yp Topo-I inh
COc1ccc(Cc2c(-c3ccc(C)cc3)nc3c(C)cc(Br)cn23)c(C)c1 | 0 | -5 | .
COc1ccccc1C(=O)NCCC(=O)N1CC=C(c2ccccc2)CC1 | 20 | 2 | 132*
Cn1c(CC2C(=O)Nc3ccc(Br)cc32)nc2ccccc2c1=O (stereo not drawn) | 1 | 3 | -6
C=CCc1c(C)nc(SC)nc1Nc1ccc(C(=O)O)cc1 | -1 | . | 1
COc1cc(/C=C/C(=O)c2ccc([N+](=O)[O-])o2)ccc1O | 1 | 12* | -13
C[C@@H]1CN([C@H](C)CO)C(=O)Cc2cc(NC(=O)Nc3cccc4ccccc34)ccc2O[C@H]1CN(C)S(=O)(=O)c1cn(C)cn1 | 0 | 0 | .
Cc1cc(N/N=C/c2ccncc2)nc2ccccc12 | . | 12* | 8
O=C(NCc1nnc2c(C(F)(F)F)cc(Cl)cn12)c1ccc(Br)o1 | . | 2 | -7
CNC(=O)N(O)C1N(/N=C/c2ccc(N(C)C)cc2)C(=S)SC1(C)C (stereo not drawn) | -1 | 10 | 0
COc1cc(-c2n[nH]c(=S)n2-c2ccccc2C(F)(F)F)cc(OC)c1OC | . | 8 | -2
Cc1noc(C)c1NC(=O)N(C)C[C@H]1OCCCC[C@H](C)Oc2ccc(NS(=O)(=O)c3cccs3)cc2C(=O)N([C@H](C)CO)C[C@@H]1C | -1 | 1 | .
Cc1ccc(C(=O)N2N=C(c3cccc(NS(C)(=O)=O)c3)CC2c2cccs2)cc1 (stereo not drawn) | 2 | 0 | 6
COCC(=O)N1CC[C@@H]2[C@H]1c1cc(-c3ccc(OC)cc3)ccc1N(C)[C@@H]2CO | 11 | 6 | .
CC(=O)OCC(=O)N1N=C(c2ccc3ccccc3c2)CC1c1ccccc1 (stereo not drawn) | . | 0 | 13
CC(C)(C)OC(=O)CNC(=O)c1[nH]cnc1C(=O)Nc1ccc(CNC(=O)OC(C)(C)C)cc1 | -2 | -1 | 0
O=C(O)c1ccccc1C(=O)c1ccc2c(c1)N(Cc1cccc(F)c1)C(=O)CO2 | . | 21* | -5
C[C@H](CO)N1C[C@H](C)[C@@H](CN(C)S(=O)(=O)c2cccs2)OCCCC[C@H](C)Oc2ccc(NS(=O)(=O)c3ccc(F)cc3)cc2C1=O | -1 | 0 | .
Cc1ccc(-c2c(C(=O)N/N=C/c3ccc4c(c3)OCO4)nnn2-c2nonc2N)cc1 | -2 | 1 | 58*
Cc1cccc(NC(=O)c2ccc(N3CCCCC3)c([N+](=O)[O-])c2)n1 | . | . | 1
CCCNC(=O)N1CCC2(CC1)CN(S(C)(=O)=O)[C@H](CO)c1c2c2ccc(OC)cc2n1C | . | -2 | .
CCCC#Cc1ccc2c(c1)O[C@H](CN(C)C(=O)NC(C)C)[C@@H](C)CN([C@H](C)CO)S2(=O)=O | 0 | 1 | .
O=C(C[C@@H]1CC[C@@H]2[C@H](COC[C@H](O)CN2C(=O)C2CC2)O1)NCc1ccccc1Cl | -2 | 1 | .
COC(=O)C1=C(c2ccc(F)cc2OCc2ccccc2)C[C@@H]2CC[C@H]1N2C(=O)NCCOc1ccc(OC)cc1 | -1 | 1 | 0
C/C=C/c1ccc([C@H]2[C@H]3CN(C(=O)Nc4cccc(OC)c4)CC(=O)N3[C@H]2CO)cc1 | . | 1 | .
O=C(Nc1ccc(Cl)cc1)c1nc[nH]c1C(=O)NCCN(CCNC(=O)c1[nH]cnc1C(=O)Nc1ccc(Cl)cc1)CCNC(=O)c1[nH]cnc1C(=O)Nc1ccc(Cl)cc1 | -2 | . | 64*
Cc1ccc(C)c(NC(=S)N(Cc2cccc(Br)c2)CC2CCC(C(=O)O)CC2)c1 (stereo not drawn) | -1 | 1 | -10
CN1CC(=O)N/C1=N\C(=O)Nc1ccc(O)cc1 | 0 | 13* | 6
CC(=O)NC(Cc1ccccc1)C(=O)O (stereo not drawn) | 2 | 2 | -2
C[C@H]1CN([C@@H](C)CO)C(=O)c2cc(NC(=O)C3CC3)ccc2O[C@@H]1CN(C)Cc1ccc2c(c1)OCO2 | 1 | 2 | .
CCN(CC)CCNc1cccc2sc3ccccc3c(=O)c12 | -1 | 2 | -5
